From ChEMBL document CHEMBL1961873, “Compounds: GSK PKIS; Assays: Nanosyn kinase panel” (2012)

Assays:
[1] = biological target: T1, Muscle, skeletal receptor tyrosine-protein kinase (Homo sapiens) (UniProt O15146); settings: at 1 µM;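 note: reported value is the mean percent inhibition of MuSK kinase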
T1 sequence (whole entry): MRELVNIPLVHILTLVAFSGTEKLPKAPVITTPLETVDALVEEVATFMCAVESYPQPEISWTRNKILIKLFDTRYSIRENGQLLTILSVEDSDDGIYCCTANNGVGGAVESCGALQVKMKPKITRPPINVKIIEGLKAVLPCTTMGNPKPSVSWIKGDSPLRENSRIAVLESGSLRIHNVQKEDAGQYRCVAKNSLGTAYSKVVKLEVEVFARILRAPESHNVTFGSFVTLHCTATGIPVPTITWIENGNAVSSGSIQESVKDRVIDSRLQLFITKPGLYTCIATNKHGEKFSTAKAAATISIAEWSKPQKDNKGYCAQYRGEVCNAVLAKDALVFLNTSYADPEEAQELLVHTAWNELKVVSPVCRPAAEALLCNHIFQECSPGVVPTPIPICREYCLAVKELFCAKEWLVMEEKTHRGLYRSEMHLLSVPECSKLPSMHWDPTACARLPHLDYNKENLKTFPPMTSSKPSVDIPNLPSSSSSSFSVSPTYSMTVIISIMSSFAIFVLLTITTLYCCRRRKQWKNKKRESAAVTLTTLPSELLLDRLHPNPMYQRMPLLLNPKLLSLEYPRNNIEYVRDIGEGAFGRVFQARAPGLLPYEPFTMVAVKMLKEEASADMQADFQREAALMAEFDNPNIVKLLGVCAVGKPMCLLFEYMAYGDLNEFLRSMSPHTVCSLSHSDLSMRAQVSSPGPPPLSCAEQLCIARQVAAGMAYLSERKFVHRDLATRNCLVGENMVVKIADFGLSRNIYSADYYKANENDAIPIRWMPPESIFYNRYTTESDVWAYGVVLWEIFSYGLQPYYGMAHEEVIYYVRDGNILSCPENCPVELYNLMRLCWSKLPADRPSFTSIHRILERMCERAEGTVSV

[2] = biological target: Platelet-derived growth factor receptor alpha (Homo sapiens) (UniProt P16234); settings: at 0.1 µM
Platelet-derived growth factor receptor alpha (Homo sapiens), sequence (P16234 whole entry): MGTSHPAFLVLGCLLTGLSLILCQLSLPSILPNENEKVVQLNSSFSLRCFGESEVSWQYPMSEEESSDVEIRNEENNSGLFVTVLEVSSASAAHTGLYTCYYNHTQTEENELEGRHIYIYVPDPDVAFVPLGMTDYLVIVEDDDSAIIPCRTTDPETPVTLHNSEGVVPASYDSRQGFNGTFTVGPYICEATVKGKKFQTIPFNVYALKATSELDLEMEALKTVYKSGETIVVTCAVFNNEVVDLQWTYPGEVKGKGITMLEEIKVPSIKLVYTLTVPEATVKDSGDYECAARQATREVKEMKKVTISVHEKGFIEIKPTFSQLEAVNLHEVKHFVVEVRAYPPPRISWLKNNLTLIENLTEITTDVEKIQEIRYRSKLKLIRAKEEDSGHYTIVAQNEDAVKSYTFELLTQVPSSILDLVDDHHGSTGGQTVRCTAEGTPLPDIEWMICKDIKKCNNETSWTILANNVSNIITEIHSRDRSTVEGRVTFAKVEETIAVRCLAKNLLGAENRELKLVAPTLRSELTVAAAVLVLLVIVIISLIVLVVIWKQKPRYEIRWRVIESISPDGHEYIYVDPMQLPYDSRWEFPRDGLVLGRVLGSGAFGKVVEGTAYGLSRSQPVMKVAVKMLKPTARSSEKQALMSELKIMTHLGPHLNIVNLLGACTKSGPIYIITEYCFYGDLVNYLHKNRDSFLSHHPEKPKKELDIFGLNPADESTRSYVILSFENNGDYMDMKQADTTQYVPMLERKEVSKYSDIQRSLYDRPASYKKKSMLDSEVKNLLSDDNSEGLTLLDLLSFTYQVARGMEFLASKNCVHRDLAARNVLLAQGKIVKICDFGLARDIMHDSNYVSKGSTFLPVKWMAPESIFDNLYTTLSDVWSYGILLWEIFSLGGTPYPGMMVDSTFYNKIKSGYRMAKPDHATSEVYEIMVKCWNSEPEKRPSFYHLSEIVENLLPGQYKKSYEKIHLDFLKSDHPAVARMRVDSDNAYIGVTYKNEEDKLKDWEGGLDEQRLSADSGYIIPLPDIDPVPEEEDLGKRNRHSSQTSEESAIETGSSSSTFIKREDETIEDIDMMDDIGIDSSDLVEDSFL

[3] = biological target: Platelet-derived growth factor receptor alpha (Homo sapiens) (UniProt P16234); settings: at 1 µM
[4] = test system: Platelet-derived growth factor receptor alpha (Homo sapiens), P16234 [D842V]; settings: at 0.1 µM
[5] = test system: Platelet-derived growth factor receptor alpha (Homo sapiens), P16234 [D842V]; settings: at 1 µM
[6] = test system: Platelet-derived growth factor receptor alpha (Homo sapiens), P16234 [T674I]; settings: at 0.1 µM
Platelet-derived growth factor receptor alpha (Homo sapiens), P16234 [T674I], sequence (P16234 whole entry T674I): as the sequence (P16234 whole entry) above, with T674I counted along it

[7] = test system: Platelet-derived growth factor receptor alpha (Homo sapiens), P16234 [T674I]; settings: at 1 µM
[8] = test system: Platelet-derived growth factor receptor alpha (Homo sapiens), P16234 [V561D]; settings: at 0.1 µM
Platelet-derived growth factor receptor alpha (Homo sapiens), P16234 [V561D], sequence (P16234 whole entry V561D): as the sequence (P16234 whole entry) above, with V561D counted along it

[9] = test system: Platelet-derived growth factor receptor alpha (Homo sapiens), P16234 [V561D]; settings: at 1 µM
[10] = biological target: Platelet-derived growth factor receptor beta (Homo sapiens) (UniProt P09619); settings: at 0.1 µM
[11] = biological target: Platelet-derived growth factor receptor beta (Homo sapiens) (UniProt P09619); settings: at 1 µM
[12] = biological target: Tyrosine-protein kinase FRK (Homo sapiens) (UniProt P42685); settings: at 0.1 µM
Tyrosine-protein kinase FRK (Homo sapiens), sequence (P42685 whole entry): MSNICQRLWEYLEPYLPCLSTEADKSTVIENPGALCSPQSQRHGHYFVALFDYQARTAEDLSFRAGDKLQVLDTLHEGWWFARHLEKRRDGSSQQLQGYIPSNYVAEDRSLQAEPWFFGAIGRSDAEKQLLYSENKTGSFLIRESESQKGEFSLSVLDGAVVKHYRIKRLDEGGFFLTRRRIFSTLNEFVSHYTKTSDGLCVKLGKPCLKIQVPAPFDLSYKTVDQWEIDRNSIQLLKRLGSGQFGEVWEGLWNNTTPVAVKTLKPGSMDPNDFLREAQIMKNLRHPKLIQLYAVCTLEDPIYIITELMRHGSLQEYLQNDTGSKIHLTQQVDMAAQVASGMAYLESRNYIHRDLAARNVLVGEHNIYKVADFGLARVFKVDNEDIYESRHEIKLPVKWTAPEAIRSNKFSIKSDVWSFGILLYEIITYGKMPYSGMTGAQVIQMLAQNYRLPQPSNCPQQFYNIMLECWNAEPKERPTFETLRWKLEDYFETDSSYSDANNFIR

[13] = biological target: Tyrosine-protein kinase FRK (Homo sapiens) (UniProt P42685); settings: at 1 µM
[14] = biological target: Proto-oncogene tyrosine-protein kinase receptor Ret (Homo sapiens) (UniProt P07949); settings: at 0.1 µM
[15] = biological target: Proto-oncogene tyrosine-protein kinase receptor Ret (Homo sapiens) (UniProt P07949); settings: at 1 µM
[16] = test system: Proto-oncogene tyrosine-protein kinase receptor Ret (Homo sapiens), P07949 [V804L]; settings: at 0.1 µM
[17] = test system: Proto-oncogene tyrosine-protein kinase receptor Ret (Homo sapiens), P07949 [V804L]; settings: at 1 µM
[18] = test system: Proto-oncogene tyrosine-protein kinase receptor Ret (Homo sapiens), P07949 [Y791F]; settings: at 0.1 µM
Proto-oncogene tyrosine-protein kinase receptor Ret (Homo sapiens), P07949 [Y791F], sequence (P07949 whole entry Y791F): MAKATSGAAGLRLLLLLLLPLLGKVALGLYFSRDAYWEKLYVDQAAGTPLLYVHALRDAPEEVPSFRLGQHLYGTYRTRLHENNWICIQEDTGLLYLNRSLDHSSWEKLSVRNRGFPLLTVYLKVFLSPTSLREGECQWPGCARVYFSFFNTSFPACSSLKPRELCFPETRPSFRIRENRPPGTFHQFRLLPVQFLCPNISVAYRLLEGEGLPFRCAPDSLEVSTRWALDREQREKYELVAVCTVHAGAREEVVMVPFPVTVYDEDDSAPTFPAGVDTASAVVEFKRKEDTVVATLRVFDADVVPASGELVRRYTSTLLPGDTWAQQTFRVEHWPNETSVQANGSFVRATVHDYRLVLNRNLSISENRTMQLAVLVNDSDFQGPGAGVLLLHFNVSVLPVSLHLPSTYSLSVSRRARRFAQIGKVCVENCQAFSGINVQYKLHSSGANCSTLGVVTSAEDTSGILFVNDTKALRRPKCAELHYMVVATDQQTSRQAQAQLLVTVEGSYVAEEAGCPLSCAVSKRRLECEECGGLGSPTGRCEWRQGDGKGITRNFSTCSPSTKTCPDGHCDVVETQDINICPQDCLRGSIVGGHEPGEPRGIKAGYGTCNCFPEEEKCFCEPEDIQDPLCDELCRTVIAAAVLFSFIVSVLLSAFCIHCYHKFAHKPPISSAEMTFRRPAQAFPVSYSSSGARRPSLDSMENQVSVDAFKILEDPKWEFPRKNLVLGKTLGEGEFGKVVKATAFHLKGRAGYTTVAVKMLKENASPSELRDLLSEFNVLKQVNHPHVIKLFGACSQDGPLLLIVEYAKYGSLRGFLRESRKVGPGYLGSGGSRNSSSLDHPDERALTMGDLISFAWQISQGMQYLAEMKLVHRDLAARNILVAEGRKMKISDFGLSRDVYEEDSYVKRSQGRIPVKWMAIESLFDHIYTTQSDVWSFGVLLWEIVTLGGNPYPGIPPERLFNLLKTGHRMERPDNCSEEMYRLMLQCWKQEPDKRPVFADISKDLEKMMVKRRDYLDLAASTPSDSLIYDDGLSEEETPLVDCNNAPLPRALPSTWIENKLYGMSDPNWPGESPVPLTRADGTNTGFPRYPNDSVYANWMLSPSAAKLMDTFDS

[19] = biological target: Protein-tyrosine kinase 2-beta (Homo sapiens) (UniProt Q14289); settings: at 0.1 µM
[20] = biological target: Protein-tyrosine kinase 2-beta (Homo sapiens) (UniProt Q14289); settings: at 1 µM

SMILES	inhibition [1]	inhibition [2]	inhibition [3]	inhibition [4]	inhibition [5]	inhibition [6]	inhibition [7]	inhibition [8]	inhibition [9]	inhibition [10]	inhibition [11]	inhibition [12]	inhibition [13]	inhibition [14]	inhibition [15]	inhibition [16]	inhibition [17]	inhibition [18]	inhibition [19]	inhibition [20]
COc1ccc(-c2coc3ncnc(N)c23)cc1	9.1%	8.72%	16.2%	3.41%	6.25%	5.4%	5.37%	6.46%	28%	3.23%	12.1%	1.9%	2.14%	4.27%	11.7%	4.56%	5.32%	10.4%	–	–
CN1CCC(C(=O)Nc2n[nH]c3nnc(-c4ccccc4)cc23)CC1	5.06%	5.74%	16.5%	3.37%	3.2%	6.86%	7.55%	7.2%	6.38%	2.43%	7.79%	2.63%	2.86%	1.29%	2.61%	4.66%	14.7%	3.08%	13.3%	15.2%
CC1=C(C(=O)Nc2ccc3[nH]ncc3c2)C(c2ccc(Cl)c(Cl)c2)CC(=O)N1 (stereo not drawn)	4.26%	6.81%	8.15%	0.72%	1.68%	2.47%	1.49%	0.48%	2.1%	1.34%	6.02%	1.03%	7.47%	5.65%	22.8%	3.81%	16.5%	8.05%	6.27%	8.74%
COc1cc2ncn(-c3cc(O[C@H](C)c4ccccc4Cl)c(C(N)=O)s3)c2cc1OC	78.2%	73.2%	100%	42.1%	88.2%	56.5%	97.2%	50.5%	87.3%	59.7%	95.3%	2.17%	2.07%	18.2%	51.8%	19.5%	54.8%	20.7%	10.3%	32.2%
CCn1c(-c2nonc2N)nc2cnc(Oc3cccc(NC(=O)c4ccc(OCCN5CCOCC5)cc4)c3)cc21	-1.35%	5.93%	9.57%	1.95%	4.64%	4.39%	9.13%	3.13%	3.7%	2.12%	9.39%	2.25%	0.86%	6.91%	10.4%	2.37%	6.08%	5.99%	4.56%	13%
O=C1NC(=O)C(c2cccc(Cl)c2)=C1Nc1ccc(O)c(Cl)c1	2.41%	6.23%	15.1%	4.44%	6.47%	1.04%	1.36%	2.63%	9.34%	0.85%	11.5%	-0.47%	1.74%	3.31%	7.66%	-0.49%	0.64%	2.27%	1%	9.11%
Cc1ccc(NC(=O)c2ccnc(N3CCCC3)c2)cc1-c1ccc(C(=O)NCC2CC2)cc1	9.18%	9.86%	20.7%	3.63%	5.68%	6.03%	5.86%	2.7%	11.8%	6.34%	13.4%	2.28%	2.38%	6.99%	9.44%	8.29%	9.54%	10.7%	12.2%	9.43%
c1cnn2ncc(-c3ccnc(Nc4ccc5c(c4)OCCO5)n3)c2c1	26.9%	16.1%	51.5%	6.44%	40.6%	16.9%	74.7%	23.3%	61.7%	18.4%	67.3%	1.69%	3.19%	5.62%	21.9%	5.79%	22%	4.73%	32.6%	84.6%
CCn1c(-c2nonc2N)nc2cncc(C(=O)N3CCNCC3)c21	4.88%	6.44%	9.34%	1.69%	6.27%	4.21%	6.95%	1.16%	4.29%	1.44%	4.8%	3.81%	4.59%	4.73%	6.87%	3.5%	6.04%	5.85%	4.67%	9.07%
CCn1c(-c2nonc2N)nc2cncc(C(=O)N3CC[C@H](N)C3)c21	3.51%	7.67%	6.08%	4.02%	5.6%	6.8%	8.93%	2.86%	1.28%	4.13%	10.7%	3.16%	2.04%	5.56%	4.11%	3.46%	4.03%	4.17%	10.8%	7.69%
CCc1cccc(NC(=O)Nc2ccc(Oc3ccc4nc(NC(=O)OC)[nH]c4c3)cc2)c1	31.1%	88.5%	96.8%	11.7%	20.5%	75.7%	100%	86.6%	94.5%	40.4%	56.3%	-0.04%	2.98%	72.8%	79.9%	35.6%	63.1%	53.5%	0.73%	8.1%
CS(=O)(=O)CCNCc1ccc(-c2ccc3ncnc(Nc4ccc(OCc5ccccc5)c(Cl)c4)c3c2)o1	4.27%	6.84%	9.41%	2.28%	2.49%	8.72%	11.1%	4.4%	4.91%	2.08%	5.7%	0.96%	2.22%	4.78%	9.58%	9.04%	12.4%	10.2%	5.42%	5.81%
COc1cc(C=NNc2ncnc3c2cnn3-c2ccccc2)ccc1O	43.8%	28.2%	78.2%	24.6%	79.5%	13.7%	39.1%	15.1%	68.9%	18.1%	68.9%	0.86%	3.44%	43.5%	80.6%	13.6%	46.3%	36.3%	4.69%	14.2%
